Measurements published in PubChem BioAssay (NCATS).
Inconclusive results are not listed. A number with no mark means an inactive call. Active and inactive are the calls of the source. Calls come from the whole dose curve; as a rule, active = well fitted curve in the direction sought with a large enough effect; inconclusive = small, poorly fitted or top-dose-only effect, or another doubt; inactive = no such curve, though single readings can be large; an effect the other way counts as inactive or inconclusive.

Target: D(1A) dopamine receptor (Homo sapiens) (UniProt P21728)
Sequence (P21728 whole entry, looked up): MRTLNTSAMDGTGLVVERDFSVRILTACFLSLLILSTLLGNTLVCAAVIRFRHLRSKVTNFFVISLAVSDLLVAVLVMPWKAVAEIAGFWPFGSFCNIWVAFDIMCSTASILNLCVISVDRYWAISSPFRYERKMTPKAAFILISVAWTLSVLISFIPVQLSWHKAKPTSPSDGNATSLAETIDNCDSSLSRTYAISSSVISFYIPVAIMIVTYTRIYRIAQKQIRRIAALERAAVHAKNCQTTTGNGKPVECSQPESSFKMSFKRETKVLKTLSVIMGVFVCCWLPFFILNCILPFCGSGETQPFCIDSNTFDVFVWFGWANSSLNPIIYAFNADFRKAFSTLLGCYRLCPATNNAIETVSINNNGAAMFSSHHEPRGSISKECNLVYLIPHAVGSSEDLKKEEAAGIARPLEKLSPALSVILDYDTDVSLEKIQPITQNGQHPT
Assay: HTS Assay for Allosteric Agonists of the Human D1 Dopamine Receptor: Primary Screen for Agonists (AID 488981); note: 0% is about no effect
Details: Inducible HEK293 T-REx D1 cells, calcium-flux fluorescence, 180 s kinetic; series mostly up to 41.8 µM; activation: at the top concentration
How it was run: (§1)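 Tetracycline-induced HEK293 T-REx cells force-coupled to calcium signalling were incubated overnight at 30 C and dye-loaded at room temperature. Calcium flux over 180 s after compound addition flagged agonists; a further 180 s read after EC20 dopamine flagged potentiators.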

Compound	activation
Cc1cn([C@H]2C=C[C@@H](CO)O2)c(=O)[nH]c1=O	-0.264%
Cn1c(=O)c2c(ncn2C)n(C)c1=O	-0.952%
CC12CC3CC(C)(C1)CC(N)(C3)C2	11.6%
CC(CCc1ccc(O)cc1)NCCc1ccc(O)c(O)c1 (stereo not given)	-0.159%
CCCCc1oc2ccccc2c1C(=O)c1cc(I)c(OCCN(CC)CC)c(I)c1	0.688%
CC1COc2c(N3CCN(C)CC3)c(F)cc3c(=O)c(C(=O)O)cn1c23 (stereo not given)	-0.899%
CCOC(=O)c1ncn2c1CN(C)C(=O)c1cc(F)ccc1-2	-0.264%
CCC1(c2ccccc2)C(=O)NCNC1=O	-0.264%
NS(=O)(=O)c1cc2c(cc1Cl)NCNS2(=O)=O	-0.793%
CN1CCN2c3ccccc3Cc3ccccc3C2C1 (stereo not given)	1.48%
NC(CO)C(=O)NNCc1ccc(O)c(O)c1O (stereo not given)	-0.529%
C[C@H]1c2cccc(O)c2C(O)=C2C(=O)[C@]3(O)C(O)=C(C(N)=O)C(=O)[C@@H](N(C)C)[C@@H]3[C@@H](O)[C@@H]21	-1.06%
CC(C)C(=O)Nc1ccc([N+](=O)[O-])c(C(F)(F)F)c1	1.96%
CCC1(C)CC(=O)NC1=O (stereo not given)	-0.0529%
NCCCCCC(=O)O	-0.423%
CN1CCC(=C2c3ccccc3CC(=O)c3sccc32)CC1	19.5%

Compound	activation
C[C@](N)(Cc1ccc(O)c(O)c1)C(=O)O	-0.264%
Clc1ccccc1C(c1ccccc1)(c1ccccc1)n1ccnc1	8.41%
NC(=O)OCC(COC(N)=O)c1ccccc1	-0.106%
CC(COc1ccccc1)N(CCCl)Cc1ccccc1 (stereo not given)	0.0529%
Nc1nnc(-c2cccc(Cl)c2Cl)c(N)n1	0.476%
NC12CC3CC(CC(C3)C1)C2	1.8%
COc1ccc2[nH]cc(CCNC(C)=O)c2c1	-0.899%
Nc1nc2c(ncn2COC(CO)CO)c(=O)[nH]1	-0.476%
Cc1ccccc1N1C(=O)c2cc(S(N)(=O)=O)c(Cl)cc2NC1C (stereo not given)	-0.159%
CN(C)c1nc(N(C)C)nc(N(C)C)n1	-0.37%
CCOC(=O)C(C)(C)Oc1ccc(Cl)cc1	-0.37%
CCc1cccc2c3c([nH]c12)C(CC)(CC(=O)O)OCC3 (stereo not given)	-0.74%
Cc1cc(C(C)(C)C)c(O)c(C)c1CC1=NCCN1	-0.211%
CC(C)(Oc1ccc(C2CC2(Cl)Cl)cc1)C(=O)O (stereo not given)	0%
COc1ccc2c(c1)c(CC(=O)O)c(C)n2C(=O)c1ccc(Cl)cc1	-1.16%

Target: D(1A) dopamine receptor (Homo sapiens) (UniProt P21728)
Assay: HTS Assay for Allosteric Agonists of the Human D1 Dopamine Receptor: Primary Screen for Potentiators (AID 488982); note: 0% is about no effect
Details: HEK293 T-REx D1 inducible cells, calcium flux, kinetic fluorescence; series mostly up to 8.37 µM; activity, positive = potentiation: at the top concentration
How it was run: as §1

Compound	activity, positive = potentiation
Cc1cn([C@H]2C=C[C@@H](CO)O2)c(=O)[nH]c1=O	18.2%
Cn1c(=O)c2c(ncn2C)n(C)c1=O	-8.79%
CC12CC3CC(C)(C1)CC(N)(C3)C2	25.1%
CCCCc1oc2ccccc2c1C(=O)c1cc(I)c(OCCN(CC)CC)c(I)c1	76.3%
CC1COc2c(N3CCN(C)CC3)c(F)cc3c(=O)c(C(=O)O)cn1c23 (stereo not given)	12.2%
CCOC(=O)c1ncn2c1CN(C)C(=O)c1cc(F)ccc1-2	4.26%
CCC1(c2ccccc2)C(=O)NCNC1=O	15%
NS(=O)(=O)c1cc2c(cc1Cl)NCNS2(=O)=O	16.6%
CN1CCN2c3ccccc3Cc3ccccc3C2C1 (stereo not given)	-93.6%
NC(CO)C(=O)NNCc1ccc(O)c(O)c1O (stereo not given)	29.4%
CCC1(C)CC(=O)NC1=O (stereo not given)	-23.2%
NCCCCCC(=O)O	-9.52%
CN1CCC(=C2c3ccccc3CC(=O)c3sccc32)CC1	-69.2%
Clc1ccccc1C(c1ccccc1)(c1ccccc1)n1ccnc1	17.4%
NC(=O)OCC(COC(N)=O)c1ccccc1	1.7%
CC(COc1ccccc1)N(CCCl)Cc1ccccc1 (stereo not given)	9.71%
NC12CC3CC(CC(C3)C1)C2	29.3%
COc1ccc2[nH]cc(CCNC(C)=O)c2c1	-10.8%
Nc1nc2c(ncn2COC(CO)CO)c(=O)[nH]1	-0.434%
Cc1ccccc1N1C(=O)c2cc(S(N)(=O)=O)c(Cl)cc2NC1C (stereo not given)	-0.0869%
CN(C)c1nc(N(C)C)nc(N(C)C)n1	-5.34%
CCOC(=O)C(C)(C)Oc1ccc(Cl)cc1	12.3%
CCc1cccc2c3c([nH]c12)C(CC)(CC(=O)O)OCC3 (stereo not given)	-7.52%
Cc1cc(C(C)(C)C)c(O)c(C)c1CC1=NCCN1	6.42%
CC(C)(Oc1ccc(C2CC2(Cl)Cl)cc1)C(=O)O (stereo not given)	8.35%

Target: D(1A) dopamine receptor (Homo sapiens) (UniProt P21728)
Assay: HTS Assay for Allosteric Agonists of the Human D1 Dopamine Receptor: Primary Screen for Antagonists (AID 488983);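 note: calcium flux response to an EC80 dopamine challenge measured with no-wash dye; nearly all actives have a fitted effect of over 65% in size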; note: potency is the fitted concentration of half-maximal effect; for activity change, negative = inhibition: % is set by controls: 0 for no effect and ±100 for the full control effect
Details: D1 receptor cell assay, antagonist mode, qHTS titration; series mostly up to 41.8 µM; activity change, negative = inhibition: at the top concentration
How it was run: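 Calcium flux readout, no-wash dye, inducible HEK293 T-REx D1 line (force-coupled). Compound added after 10 s baseline, 180 s kinetic read; then dopamine at EC80, further 180 s read.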

Compound	activity change, negative = inhibition	Potency
Cc1cn([C@H]2C=C[C@@H](CO)O2)c(=O)[nH]c1=O	11%	–
Cn1c(=O)c2c(ncn2C)n(C)c1=O	4.36%	–
CC12CC3CC(C)(C1)CC(N)(C3)C2	7.69%	–
CC(CCc1ccc(O)cc1)NCCc1ccc(O)c(O)c1 (stereo not given)	-8.7%	–
CC1COc2c(N3CCN(C)CC3)c(F)cc3c(=O)c(C(=O)O)cn1c23 (stereo not given)	3.1%	–
CCOC(=O)c1ncn2c1CN(C)C(=O)c1cc(F)ccc1-2	9.72%	–
CCC1(c2ccccc2)C(=O)NCNC1=O	3.96%	–
NS(=O)(=O)c1cc2c(cc1Cl)NCNS2(=O)=O	15.3%	–
NC(CO)C(=O)NNCc1ccc(O)c(O)c1O (stereo not given)	3.79%	–
C[C@H]1c2cccc(O)c2C(O)=C2C(=O)[C@]3(O)C(O)=C(C(N)=O)C(=O)[C@@H](N(C)C)[C@@H]3[C@@H](O)[C@@H]21	23%	–
CC(C)C(=O)Nc1ccc([N+](=O)[O-])c(C(F)(F)F)c1	-23.4%	–
CCC1(C)CC(=O)NC1=O (stereo not given)	-9.88%	–
NCCCCCC(=O)O	10.2%	–
CN1CCC(=C2c3ccccc3CC(=O)c3sccc32)CC1	–	2000 nM (active)
C[C@](N)(Cc1ccc(O)c(O)c1)C(=O)O	-0.943%	–
Clc1ccccc1C(c1ccccc1)(c1ccccc1)n1ccnc1	-10.1%	–
NC(=O)OCC(COC(N)=O)c1ccccc1	8.49%	–
CC(COc1ccccc1)N(CCCl)Cc1ccccc1 (stereo not given)	29.7%	–
Nc1nnc(-c2cccc(Cl)c2Cl)c(N)n1	2.69%	–
NC12CC3CC(CC(C3)C1)C2	7.36%	–
COc1ccc2[nH]cc(CCNC(C)=O)c2c1	-6.08%	–
Nc1nc2c(ncn2COC(CO)CO)c(=O)[nH]1	10.7%	–
Cc1ccccc1N1C(=O)c2cc(S(N)(=O)=O)c(Cl)cc2NC1C (stereo not given)	-0.648%	–
CN(C)c1nc(N(C)C)nc(N(C)C)n1	-4.23%	–
CCOC(=O)C(C)(C)Oc1ccc(Cl)cc1	-1.63%	–
CCc1cccc2c3c([nH]c12)C(CC)(CC(=O)O)OCC3 (stereo not given)	-2.25%	–
Cc1cc(C(C)(C)C)c(O)c(C)c1CC1=NCCN1	2.6%	–
CC(C)(Oc1ccc(C2CC2(Cl)Cl)cc1)C(=O)O (stereo not given)	-18.2%	–
COc1ccc2c(c1)c(CC(=O)O)c(C)n2C(=O)c1ccc(Cl)cc1	-0.41%	–
